The values that follow come from PubChem BioAssay AID590 (National Center for Advancing Translational Sciences (NCATS), 2007).

Screen size: about 59,000 compounds; about 6,500 (11%) were called active. Not shown: some 15% with an inconclusive outcome. Rule as the data show it: active = max dye-equivalent concentration above about 10 nM; inconclusive = mostly about 1.1 nM to 9.6 nM; inactive = weaker than that. This excerpt belongs to a sample that is enriched for actives.

A short description of this test: qHTS Assay for Spectroscopic Profiling in A350 Spectral Region. As to conditions: Compound autofluorescence, 340/450 nm, Alexa 350 dye-equivalents; hits give high values. In general terms: qHTS replaces the single test concentration by a dilution series.
For `COc1ccccc1CCn1c(=O)c(-c2cn(C)c3ccccc23)nc2cncnc21`, the max dye-equivalent concentration entry is “inactive”.

Consider `Cc1cc(C)n2nc(C(=O)Oc3ccc4c(c3)OCO4)nc2n1`, for which the max dye-equivalent concentration result is “inactive”.

On to `CCOC(=O)CC1C(=O)NCCN1C(=O)COc1ccc(Br)cc1C` (stereo unspecified), for which the max dye-equivalent concentration result is “inactive”.

Turning to `Cn1c(=O)c2c(nc(SCC(=O)Nc3ccccc3N3CCCCC3)n2C)n(C)c1=O`, the max dye-equivalent concentration result was “inactive”.

As to `O=C(c1cc(C(F)(F)F)cc(C(F)(F)F)c1)N1CCC2(CC1)CN(c1ccncc1)C2`, the max dye-equivalent concentration entry was “inactive”.

For the compound `COCCn1c(=O)c(-c2cc(F)cc(F)c2)nc2cnc(N3CCNCC3)nc21`, the max dye-equivalent concentration is 390 nM (active).

For `CCC(=O)Nc1cccc(NC(=O)CSc2nnnn2C2CCCC2)c1`, the max dye-equivalent concentration entry was “inactive”.

As for `O=C(CSc1nc2ccccc2o1)N1CCN(c2ccccc2)CC1`, the max dye-equivalent concentration result was “inactive”.

`CCCCn1c(=S)[nH]c2ncccc2c1=O`: the max dye-equivalent concentration entry is “inactive”.

For `CCN(CC)CCCNC(=O)c1cc(-c2cccc(Cl)c2)on1`, the max dye-equivalent concentration entry was “inactive”.

For `Cc1cnc(CNc2cc(-c3c(C)noc3C)ncn2)cn1`, the max dye-equivalent concentration is 22 nM (active).

`CCn1c(Cc2ccccc2)nnc1SCc1nc2ccccc2c(=O)[nH]1`: the max dye-equivalent concentration entry was “inactive”.

Take `Cc1cc(Cl)ccc1OCC(=O)Oc1c(Cl)c(Cl)c(Cl)c(Cl)c1Cl`: the max dye-equivalent concentration entry was “inactive”.

On to `CC1(C)S[C@@H]2[C@@H](NC(=O)[C@@H](N)c3ccccc3)C(=O)N2[C@H]1C(=O)O`, for which the max dye-equivalent concentration is 44 nM (active).

Turning to `O=C(OC1CCOC1=O)c1ccc(-c2nc3ccccc3s2)s1` (stereo unspecified), the max dye-equivalent concentration was 1100 nM (active).

On to `CC1CCCCC1NC(=O)CCS(=O)(=O)c1cccc2nonc12` (stereo unspecified), for which the max dye-equivalent concentration result is “inactive”.

Consider `O=C(Nc1ccccc1F)c1cc(S(=O)(=O)N2CCCCC2)cs1`, for which the max dye-equivalent concentration entry is “inactive”.

With `O=S1(=O)CC(NCc2ccccc2)C(Nc2ccc(Cl)cc2)C1` (stereo unspecified), the max dye-equivalent concentration result was “inactive”.

`CCC[C@H]1C(=O)N2C(N(C)C)=Nc3ccc(C)cc3N2C1=O`: the max dye-equivalent concentration entry was “inactive”.

As for `O=C(Nc1cccnc1)c1ccc2c(c1)OCO2`, the max dye-equivalent concentration result was “inactive”.

Take `CCOC(=O)CSc1nnc(CNC(=O)c2ccco2)n1-c1ccc(F)cc1`: the max dye-equivalent concentration result was “inactive”.

Regarding `Cc1ccc2c(NC(=O)C3CC3)cccc2n1`, the max dye-equivalent concentration entry is “inactive”.

For `O=C(NCCc1ccc2c(c1)OCCO2)c1cc2ccccc2o1`, the max dye-equivalent concentration entry was “inactive”.

As for `O=c1[nH]nc(CSCc2ccccc2Cl)[nH]1`, the max dye-equivalent concentration result was “inactive”.

For `COc1ccccc1Cc1nc(-c2ccc(C)cc2)no1`, the max dye-equivalent concentration is 17 nM (active).

Consider `CSc1nnc(-c2ccncc2)n1CCCN1CCCC1=O`, for which the max dye-equivalent concentration result was “inactive”.

For the compound `COc1ccccc1-c1cc(NCc2cccs2)ncn1`, the max dye-equivalent concentration result was “inactive”.

Take `O=C(c1ccncc1)N1CCC2(CCN(Cc3cc(C(F)(F)F)cc(C(F)(F)F)c3)CC2)CC1`: the max dye-equivalent concentration result was “inactive”.

For the compound `Cc1nc2nc(SCC(=O)NCc3ccco3)nn2c(C)c1Cc1ccccc1`, the max dye-equivalent concentration result was “inactive”.

In the case of `Cc1ccccc1-c1nnn(CC(=O)c2ccc(S(=O)(=O)N3CCCC3)cc2)n1`, the max dye-equivalent concentration result is “inactive”.

With `Cc1cc(=O)[nH]c(SCC(N)=O)c1C#N`, the max dye-equivalent concentration entry was “inactive”.

With `CCOc1ccc(Nc2oc(Cc3ccccc3)nc2C#N)cc1`, the max dye-equivalent concentration entry was “inactive”.

On to `Cc1cc(C)c2cc(CN(Cc3cccs3)Cc3nnnn3CC3CCCO3)c(=O)[nH]c2c1` (stereo unspecified), for which the max dye-equivalent concentration entry is “inactive”.

For the compound `NC(=O)CSC1=Nc2ccccc2C2=NC(CCC(=O)NCc3ccc(F)cc3)C(=O)N12` (stereo unspecified), the max dye-equivalent concentration is 420 nM (active).

On to `Oc1ccc2nc(Cc3ccccc3)[nH]c2c1`, for which the max dye-equivalent concentration result is “inactive”.

Regarding `Cn1c(=O)c2c(nc(NCCc3ccccc3)n2Cc2ccccc2)n(C)c1=O`, the max dye-equivalent concentration result is “inactive”.

On to `COc1ccc(C)cc1-n1nnnc1SCC(=O)c1cc(C)n(Cc2ccco2)c1C`, for which the max dye-equivalent concentration entry was “inactive”.

Regarding `Cc1noc(C)c1C(=O)OCC(=O)/C=C1\N(C)c2ccccc2C1(C)C`, the max dye-equivalent concentration is 210 nM (active).

As for `COc1ccc(C2=CC(c3cccc(OC)c3)n3nnnc3N2)cc1` (stereo unspecified), the max dye-equivalent concentration is 15 nM (active).

Consider `N=c1c2c3c(sc2ncn1CCCN1CCOCC1)CCCCC3`, for which the max dye-equivalent concentration entry was “inactive”.

Consider `N#Cc1cccc(NC(=O)CCC2CCCC2)c1`, for which the max dye-equivalent concentration result was “inactive”.

Take `COC(=O)c1c(NC(=O)c2cccs2)sc2c1CCCC2`: the max dye-equivalent concentration was 65 nM (active).

Take `O=C1CC(c2cccc(F)c2)C2=C(CCCC2=O)N1` (stereo unspecified): the max dye-equivalent concentration entry is “inactive”.

For `CCOC(=O)c1ccc(NC(=O)CSc2ncccn2)cc1`, the max dye-equivalent concentration entry was “inactive”.

In the case of `Cc1nc2nc(COc3ccccc3)[nH]n2c(=O)c1Cc1ccccc1`, the max dye-equivalent concentration result was “inactive”.

Take `CN1CCc2c(sc3c2c(NCc2ccco2)nc2nnnn23)C1`: the max dye-equivalent concentration is 530 nM (active).

Take `COc1cccc(-c2cc(NCCc3c[nH]c4ccc(OC)cc34)ncn2)c1`: the max dye-equivalent concentration entry was “inactive”.

Consider `CCOC(=O)N1CCN(CC(=O)c2ccc3c(c2)CCN3)CC1`, for which the max dye-equivalent concentration was 17 nM (active).

On to `CCN1CCc2c(C#N)c(NCc3ccccc3)nc(NCCO)c2C1`, for which the max dye-equivalent concentration was 500 nM (active).

As to `COC(=O)c1ccc(CSc2nncn2C)cc1`, the max dye-equivalent concentration result was “inactive”.

As to `N#Cc1ccc(CSc2nnc(-c3ccccn3)n2-c2ccc(Cl)cc2)cc1`, the max dye-equivalent concentration result was “inactive”.

As for `Cc1ccc(S(=O)(=O)N2CCCC2CO)cc1` (stereo unspecified), the max dye-equivalent concentration result was “inactive”.

Turning to `COc1c(C)cccc1C(=O)Nc1cc(Cl)ccc1N1CCOCC1`, the max dye-equivalent concentration entry was “inactive”.

For the compound `CC(=O)N1CCC2(CCCN(Cc3ccccc3)C2)CC1`, the max dye-equivalent concentration entry was “inactive”.

In the case of `CC(NC(=O)c1cc(-c2ccccc2)on1)c1ccccc1` (stereo unspecified), the max dye-equivalent concentration result is “inactive”.

As to `CCOC(=O)CNC(=O)CSc1nnc(-c2cccc(OC)c2)n1CC`, the max dye-equivalent concentration entry is “inactive”.

On to `CN(C)CCNC(CC(=O)Nc1ccc(Cl)c(Cl)c1)C(=O)O` (stereo unspecified), for which the max dye-equivalent concentration result was “inactive”.

Take `Cc1nc2ccc(NC(=O)N3CCC(c4ccccc4)C3)cc2nc1C` (stereo unspecified): the max dye-equivalent concentration was 410 nM (active).

As for `CCC(=O)Nc1ccc(C(=O)CSc2nnc(CNc3ccc(Cl)cc3)o2)cc1OC`, the max dye-equivalent concentration entry was “inactive”.

For `COc1ccc(OCC(=O)N2CCN(C(=O)c3cccs3)CC2)cc1`, the max dye-equivalent concentration entry was “inactive”.

Consider `Cc1cc(NC(=O)c2cnn3cccnc23)n(-c2ccccc2)n1`, for which the max dye-equivalent concentration result is “inactive”.

As to `O=C(O)[C@H](CCc1ccccn1)c1ccccc1`, the max dye-equivalent concentration entry is “inactive”.

For the compound `O=C(Nc1nc2ccc(S(=O)(=O)N3CCCC3)cc2s1)C1CCCO1` (stereo unspecified), the max dye-equivalent concentration entry is “inactive”.

Turning to `C[C@@H](Nc1nc(-c2ccccc2)nc2c1oc1ccccc12)C(=O)O`, the max dye-equivalent concentration result is “inactive”.

As for `Cc1csc(NC(=O)CN2CCCCCC2)n1`, the max dye-equivalent concentration result is “inactive”.

On to `CC[C@]1(O)C[C@@H]2CN(CCc3c([nH]c4ccccc34)[C@@](C(=O)OC)(c3cc4c(cc3OC)N(C)[C@H]3[C@@](O)(C(=O)OC)[C@H](OC(C)=O)[C@]5(CC)C=CCN6CC[C@]43[C@@H]65)C2)C1`, for which the max dye-equivalent concentration is 54 nM (active).
